According to ChEMBL document CHEMBL4513216, “Probing the Open Global Health Chemical Diversity Library for Multistage-Active Starting Points for Next-Generation Antimalarials” (ACS Infect Dis, 2020):
Hit rate of the full screen: of about 69,000 compounds, about 8,600 (12%) showed an effect of 50% or more. The list comes from a sample in which strong results are over-represented; it also holds similar structures and randomly drawn compounds.

Tested on: Plasmodium berghei
Experiment: Screen against P. berghei liver stage (PbLuc), transformed with Luciferase, at 10uM
Format: functional, HepG2
Details: tested at 10 uM

Compound | INHIBITION [%]
O=S(=O)(CCNCc1cc(O)c2cc(F)ccc2n1)N1CCCC1 | 58.2
Cc1cc(C)cc(C(=O)N2CCN(C(=O)N(C)C)CC2(C)C)c1 | 18.6
COCC(=O)N1CCCN(Cc2c(C)nc3ccc(Cl)cn23)CC1 | 73.6
CN(CCc1noc(C2CC2)n1)C(=O)CCc1cc2n(n1)CCCNC2 | 46.6
Cc1cc(NC(=O)NCC2CCN(C(C)C)C2)no1 (configuration not stated) | -25.8
O=C(C1CCCC1)N1CC2(CCN(C3COC3)C2)Cc2ccccc21 (configuration not stated) | 10.1
O=C(NCCc1nccs1)[C@H](c1ccccc1)n1cnnn1 | -20.8
Cc1ccc(-c2cc(C(=O)N(C)Cc3noc4c3CCCC4)[nH]n2)s1 | -14.3
COCc1ncc(CN2CCC(Oc3ccccc3C)CC2)cn1 | 26.8
CC(C)NC(=O)CC1COC2(CCN(Cc3ccccc3)CC2)C1 (configuration not stated) | 21.6
Nc1cccnc1N1CCCCCC1 | -12.1
COCCn1ccnc1C1CCCN(C(=O)CSc2nnc(C)o2)C1 (configuration not stated) | 20.9
Cc1ccc2c(c1)c(C)cc(=O)n2CC(=O)O | 10.775
CSCc1cc(F)ccc1CNC(=O)N1CCC[C@@H]1CO | 31.9
Cc1cc(O)ccc1-c1cc(-c2cnn(C)c2C2CC2)c(C#N)c(N)n1 | 87.9
CC(C)(C)C(=O)NCCc1cc(N2CCOCC2)nc(NC2CC2)n1 | 30.15
CN(C)C(=O)c1ccc(C(C(=O)O)N(C)Cc2ccccc2Cl)cc1 (configuration not stated) | 44.3
Cc1cc(NCC2(O)CCOCC2)nc2ccccc12 | 71.7
Cc1ncnc2c1CCN(C(=O)c1ccncc1F)CC2 | 68.4
CC[C@@H]1N(Cc2ccoc2)CCC[C@]12CCC(=O)N2CCOC | -11.2
CN(C)C(=O)CN1C(=O)C[C@@H]2[C@@H]1CCN2Cc1cccc(C#N)c1 | 81.2
O=C(c1ccncc1F)N1CCc2ncnc(N3CCOCC3)c2CC1 | 5.44

Compound | INHIBITION [%]
O=C(NC1CCC1)[C@@H]1CCO[C@@H]2CCN(C3CCCC3)C[C@H]21 | -25.2
COc1ccc(C(C)NCc2c[nH]nc2C)cc1Br (configuration not stated) | 43.9
CN1CCC(Oc2ccc(-n3ccnc3-c3nccn3C)cc2)CC1 | 13
CCCN1CCC(CNC(=O)C2(c3cc(C)cc(C)c3)CCC2)C1 (configuration not stated) | 25.1
Cc1nc2ccccn2c1CC(=O)N[C@@H]1CCC[C@@H](N2CCCC2)[C@@H]1O | -29.8
Cc1noc([C@H]2C[C@@H]3CCN(CC4CC4)C[C@H]3O2)n1 | -5.29
Cc1cc(C)c(CNC(=O)c2ccc3c(c2)CCC3)c(=O)[nH]1 | 50.3
CN1CCOC(CNC(=O)Cc2coc(-c3ccccc3)n2)C1 (configuration not stated) | -33.9
COCc1cc(N2CCOCC2)n2nccc2n1 | -11.9
CC1CN(CC(=O)N2CCOCC2)CCN1Cc1nccn1C (configuration not stated) | 20.915
COCc1nc2cc(NCc3ccncc3)ccc2o1 | 18.5
CC[C@@H]1N(CC2CC2)CCC[C@]12CCC(=O)N2CCOC | 4.2
Cc1nn(C)c2nc(N(C)CCN(C)C3CCCC3)sc12 | 39.9
Cc1nn(C)c(C)c1C1CCCN1C(=O)c1ccc2c(c1)OCCO2 (configuration not stated) | -45.9
CC(C)N(C)S(=O)(=O)N(C)Cc1ccc2c(c1)OCCO2 | -10.1
CCN1CCc2c(sc3c2C(=O)NC(C=Cc2ccccc2)N3)C1 (configuration not stated) | 15.1
COc1ccc(F)cc1S(=O)(=O)NCC(O)c1sccc1C (configuration not stated) | 16.9
NS(=O)(=O)CCNC(=O)C1(c2ccccc2)CC1 | 19.6
CCCn1cc(Cl)c(C(=O)N2C[C@@H](O)[C@H](NC(C)=O)C2)n1 | 0.65
Cc1nc(CN2CCC3(CCN(Cc4nccn4C)CC3)C2=O)cs1 | -11.2
CC(=O)NCCC(=O)Nc1sccc1C(=O)C(C)(C)C | 48.9
CCS(=O)(=O)CCNc1nc(C2CCCC2)nc2c1cnn2C | 1.93

Compound | INHIBITION [%]
CCc1nc(CN2CCCN(C(=O)C(CC)OC)CC2)cs1 (configuration not stated) | -4.94
CN(C)S(=O)(=O)c1ccc(-c2nc(C#N)c(NC3CC3)o2)o1 | 15.4
CC(C)[C@H]1CN(Cc2ccccn2)C[C@@H]1NC(=O)CCS(C)(=O)=O | 28.2
COc1ncc(-c2nccn2CCN(C)C)cn1 | -13.2
c1coc(CN2CCO[C@H]3[C@H](OCC4CCCC4)CC[C@@H]32)c1 | 47.4
O=C(c1ccncc1)N1CCOC2(CCCN(c3nncs3)C2)C1 (configuration not stated) | 58.4
O=C(CC1CCC2(CC1)CCN(Cc1ccncc1)CC2)N1CCCC1 | -15.2
O=C(c1cc(-c2ccccc2)nc2onc(C3CC3)c12)N1CC[C@H](O)C1 | 73
COCCN1C(=O)C[C@@H]2[C@H]1CCN2C(=O)c1ccc[nH]1 | -14.4
c1ccc(-c2ncc3c(n2)C2(CCN(CC4CC4)C2)COC3)cc1 (configuration not stated) | 66.2
CC(NCc1ccncc1)c1cc2c(cc1Br)OCCO2 (configuration not stated) | 53.9
O=S(=O)(C1CC1)N1CC[C@]2(C[C@@H](Oc3ccccn3)CO2)C1 | 17.3
Cc1cc(N2CCOCC2)nc(N(C)CCO)c1C#N | 12.3
C[C@@H]1CN(CC(C)(C)N2CCOCC2)C[C@@]1(O)C1CC1 | 54.5
O=C(CN1CCN(C(=O)c2sccc2C2CC2)CC1)NC1CC1 | 31.8
O=C(c1cccs1)N1CCC(n2nc(-c3ccco3)ccc2=O)CC1 | 50.6
CC(=O)N1CC[C@H]2OCC[C@@H](C(=O)NCc3ccco3)[C@@H]2C1 | 18.3
CCOC(=O)c1cnn(C2CCN(C(=O)CC3CCCC3)CC2)c1N | 26.1
O=C([C@H]1C[C@H]2OCC[C@H]2N(CC2CCOCC2)C1)N1CCCC1 | 76.3
O=C(NCCNc1ncccn1)N1CCN(c2nccs2)CC1 | -14.6
Nc1nccnc1CC1CCCN(Cc2cccc3[nH]ccc23)C1 (configuration not stated) | -1.16
CC(C)c1nccn1-c1cncc(C2CCCN(C3CCCCC3)C2)n1 (configuration not stated) | 44.1

Compound | INHIBITION [%]
CN1CCC(N(C)C(=O)c2cnn(-c3ccccc3Br)c2N)CC1 | 27.3
CC(C)(C)OC(=O)NCCNC(=O)c1ccc2cc[nH]c2c1 | -16
Cc1nc(C)n(C2CCCN(C(=O)c3c[nH]c(C(C)C)n3)C2)n1 (configuration not stated) | 40.9
Cc1ccoc1C(=O)N1C[C@@H](N2CCN(C)CC2)[C@H]2OCCC[C@H]21 | -26.5
Cc1cnn(CCNCc2cc(-c3ccccc3)no2)c1 | 20.4
COc1ccc(NC(=O)C2CC(=O)N(C)C2)cn1 (configuration not stated) | 45.7
O=C(CC1CC1)N1CCC2(CC1)CN(c1cccnc1)C(=O)CO2 | 30.3
Cc1ccc(N2CCN(C(=O)CCc3n[nH]c(C)n3)CC2=O)cc1 | 2.7
CCNc1ncc(C(=O)NCc2csc(-c3ncccn3)n2)cn1 | 62.2
Cc1cccc(CN2CC[C@H]3CO[C@H](CNC(=O)N(C)C)[C@H]3C2)c1 | -4.88
COCCCn1ccnc1-c1cnc(OC)nc1 | 10.1
NC1CCc2nc(-c3ccncc3)nc(Nc3cccc(F)c3)c2C1 (configuration not stated) | 90.35
O=C(COCC1CC1)Nc1ncccc1I | -2.98
Cn1cc(C2CCCN2Cc2cscn2)cn1 (configuration not stated) | 42
COc1cc(NC(=O)c2ccc(C)c(F)c2)c(C(=O)N(C)C)cc1OC | 14
Cc1noc(C)c1Cc1nc(C2CC2)no1 | 14.6
COc1ccc(OC)c(C(O)CNC(=O)Nc2ccc(F)cc2F)c1 (configuration not stated) | -27
CCC(Oc1ccccc1)c1nn2c(CN(CC)CC)nnc2s1 (configuration not stated) | -31.7
COc1ccnc(N2C[C@@H](NS(=O)(=O)N(C)C)[C@H](C(C)C)C2)n1 | -15.6
CC1(C)CN(C(=O)c2cc(F)cc3[nH]cnc23)CCS1 | 10.2
CC(=O)N1CCC(c2nccnc2Oc2ccccc2)CC1 | 39.2
COc1cc2c(cc1CNC(=O)Cc1cc(C)on1)OC(C)C2 (configuration not stated) | 47.4

Compound | INHIBITION [%]
O=C(CCn1cnc2cc(F)c(F)cc21)N1CCN2CCCCC2C1 (configuration not stated) | 23.4
O=C(CCOc1ccccc1)N1CCC(Nc2cccnn2)CC1 | 50.4
Cc1cnc2n(c1=O)CC(C(=O)Nc1ccon1)CS2 (configuration not stated) | 61.5
O=C(Cc1n[nH]c2ccccc12)N1CCCCC1Cn1cccn1 (configuration not stated) | -31.5
O=C(c1cccc(N2CCCC2=O)c1)N1CCCC(n2cccn2)C1 (configuration not stated) | -21.35
Fc1cccc(Cc2cncc(C3CCCN3C3CCOCC3)n2)c1 (configuration not stated) | 41.1
Cc1cc(N2CCCC(O)(CN(C)C)C2)c2cc3c(cc2n1)OCO3 (configuration not stated) | 11.6
CCN1CCC2(CN(C(C)=O)CC23CCN(CC2CC2)CC3)C1=O (configuration not stated) | -23.3
CCc1c(C)nn2c(O)cc(C3CCN(C(=O)c4ccn(C)n4)C3)nc12 (configuration not stated) | 3.623
O=C(Nc1ccc(Cl)cn1)C1CCCN(Cc2ccccn2)C1 (configuration not stated) | 15.7
N#Cc1ccc(C(=O)N2CCC3(CC2)CC3)cc1 | 40.8
CC(=O)NCCNC(=O)CNC1CCCN(c2ccc(C)nn2)C1 (configuration not stated) | 47
O=C(CN1CC(n2cccn2)C1)NCCC1=CCCCC1 | -77.3
CC(O)C1CCN(Cc2cnc3c(-c4ccccc4)cnn3c2)CC1 (configuration not stated) | 63.6
O=C(NCCC1CCCCO1)c1cc(COc2cncc(Cl)c2)on1 (configuration not stated) | 59.3
O=C1CO[C@@H]2CN(S(=O)(=O)c3ccccc3F)C[C@H]2N1 | 44.4
Cn1ccnc1CN1CCC2(CC1)CN(c1ccccn1)CCO2 | 91.9
O=C(c1cc2c(Cl)cccc2[nH]1)N1CCN(CCc2ccccn2)CC1 | 56.3
CCOc1ccc(N2CCCN=C2NC(=O)c2ccc(Cl)cc2)cc1 | 19.3
